The list is not random: actives were taken first. Their share in the collection is about 6.1%.
D3 ag – D3 dopamine receptor (human) agonism; P35462; max activation, %; 410,000 compounds, 0.58% hits; D3R DiscoveRx beta-arrestin cells, luminescence, 90 min; AID 652048; in the data active = max activation above about 30%
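Agonist-mode cell screen: cells plated at 1500/well and incubated overnight at 37 °C, then exposed to library compounds for 90 min at 37 °C. Detection reagent was added for 30–60 min at room temperature, and luminescence was read.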
D1 antag – blocks dopamine activation of the human D1 receptor | HEK293 TREx D1 cells, calcium flux, dopamine EC80; active compounds read low | 360,000 compounds, 3.2% hits | activity change, negative = inhibition, % at 10 µM; in the data active = activity change below about -30%
Target sequence (P21728 whole entry, looked up): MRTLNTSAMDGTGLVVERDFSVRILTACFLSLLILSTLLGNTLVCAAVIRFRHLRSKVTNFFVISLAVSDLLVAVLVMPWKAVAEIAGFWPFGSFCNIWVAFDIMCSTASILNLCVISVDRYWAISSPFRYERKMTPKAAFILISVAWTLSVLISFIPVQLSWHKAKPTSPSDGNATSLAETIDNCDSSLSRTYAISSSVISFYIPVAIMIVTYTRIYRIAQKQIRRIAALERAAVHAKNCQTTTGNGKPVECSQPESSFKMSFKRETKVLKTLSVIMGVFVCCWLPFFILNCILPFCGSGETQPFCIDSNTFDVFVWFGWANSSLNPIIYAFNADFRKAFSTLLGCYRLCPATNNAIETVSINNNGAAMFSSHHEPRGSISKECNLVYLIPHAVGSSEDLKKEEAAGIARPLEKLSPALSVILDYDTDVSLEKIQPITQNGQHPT
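Allosteric or orthosteric antagonism assessed as attenuation of the calcium response to EC80 dopamine, added 180 s after compound, in induced HEK293 Trex D1 cells loaded with no-wash calcium dye.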
D1 ag – agonists of human D1 dopamine receptor | HEK293 T-REx D1 cells, calcium flux, agonist mode | 360,000 compounds, 1% hits | activation, % at 2 µM | P21728; in the data active = activation above about 30%
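Inducible HEK293 T-REx D1 cells, force-coupled to calcium signalling, were plated at 4000 cells/well with tetracycline and held overnight at 30 C. After no-wash calcium dye loading, compound-evoked calcium rise over 180 s flagged agonists.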
D3 antag – blocks the human D3 dopamine receptor; AID 652054; max response, negative = inhibition, %; D3R cells, DiscoveRx beta-arrestin luminescence, antagonist mode; active compounds read low; 360,000 compounds, 2.5% hits; in the data active = max response below about -50%
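Cells expressing the human receptor were seeded at 1500 cells/well, incubated overnight at 37 degrees C in 5% CO2, then exposed to library compounds with dopamine controls for 90 minutes at 37 degrees C before luminescent detection.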
D1 potentiator – potentiators of human D1 dopamine receptor; P21728; HEK293 TREx D1 cells, calcium flux, dopamine EC20 potentiation; potentiation, % at 10 µM; 360,000 compounds, 0.036% hits; in the data active = potentiation above about 30%
A number is an active result; n = inactive; u = inconclusive; x = no result given.

SMILES	D3 ag	D1 antag	D1 ag	D3 antag	D1 potentiator
Nn1c(-c2cccc(Br)c2)n[nH]c1=S	n	n	n	-85	n
COC(=O)CCC(C)N1CCC(Oc2ccc(C(=O)N3CCCC3)cc2)CC1 (centres undefined)	n	-30.3	n	n	n
CN1CCc2c(sc(/N=C/c3cc(C(C)(C)C)ccc3O)c2C#N)C1	n	n	n	-54.1	n
O=C(/C=C/c1cccc(Cl)c1Cl)OCC(=O)N1CCOCC1	n	n	n	-59	n
COc1ccc(NS(=O)(=O)c2cccc(NC(=O)c3ccccn3)c2)cc1	n	n	n	n	n
CN(C)/C=C(\C(=O)c1ccccc1)c1nnnn1-c1ccccc1	n	n	n	n	n
O=c1[nH]c(-c2ccncc2)nc2ccccc12	n	n	n	n	n
CC(C)CC1(C)NC(=O)N(CC(=O)Nc2cccc(S(=O)(=O)N(C)c3ccccc3)c2)C1=O (centres undefined)	n	-39	n	n	n
C=Cc1ccc(Cn2c(=O)cc(C)c3c(C)nn(C)c32)cc1	n	n	51	x	n
COc1cc(C=C(C(C)=O)C(C)=O)ccc1O	n	n	n	n	n
COc1ccc(NC(=O)c2c(NCc3ccc(C)o3)sc3c2CCC(C)C3)cc1 (centres undefined)	n	n	n	x	n
COc1cccc(N/C(N)=N/c2nc(C)cc(=O)[nH]2)c1	n	n	n	n	n
Cc1ccc(NS(=O)(=O)c2c(C)nc3sc(C)c(C)n3c2=O)cc1F	n	n	n	x	n
Cc1ccc(NC(=O)CCN2C(=O)NC3(CCCC3)C2=O)c(C)c1	n	-33.6	n	u	n
O=C1N[C@@H](Cc2ccccc2)COC(=O)[C@H](Cc2ccc(F)cc2)C/C=C\C[C@@H]1CC(=O)N(CCO)Cc1ccccc1	n	x	x	-65	x
CCCCCOC(=O)c1ccc(OC(=O)c2cncc(Br)c2)cc1	n	n	n	-73.9	n
COc1ccc(NCc2cc3cc4c(cc3n(CC(=O)Nc3cccc(F)c3)c2=O)OCO4)cc1	n	n	152.9	x	n
COc1ccc(C(=O)N(C)CCCC2CCCC2)cc1OC1CCN(C(C)C)CC1	n	-46.7	n	n	n
CCCCCc1c(C)c(C#N)c2nc3ccccc3n2c1-n1ccnc1C	n	n	n	n	n
CN(Cc1ccccc1)S(=O)(=O)c1ccc(OCC(=O)N2CCOCC2)cc1	n	-32.0	n	n	n
C=CCNC(=O)C1CCN(S(=O)(=O)c2cccs2)CC1	n	n	n	n	n
COc1ccc(C(=O)Nc2ccc(-c3cc4ccccc4oc3=O)c(C)c2)cc1Br	n	n	n	x	n
COC(=O)c1sccc1S(=O)(=O)N1CCCC(N(C)CCc2ccccn2)C1 (centres undefined)	n	-35	n	n	n
CNC(=O)c1ccc(Nc2nnc(-c3ccc(C)c(S(=O)(=O)N4CCOCC4)c3)c3ccccc23)cc1	n	n	n	x	n
CSc1ccc(CN(C)CC(=O)Nc2ccccc2Br)cc1	n	-41	n	n	n
SMILES	D3 ag	D1 antag	D1 ag	D3 antag	D1 potentiator
Cc1nc2c(OCCOc3ccccc3)cccn2c1N(C)C(=O)CCC1CCCC1	n	x	x	n	x
COCCNC(=O)CCN1C(=O)c2cccnc2Oc2ccc(C)cc21	n	n	n	x	n
COc1ccc(OC)c(C2=C/C(=C/c3ccccn3)C(=O)O2)c1	n	-55.8	188.8	n	n
COc1ccc(C(=O)NC(=S)NNC(=O)[C@H]2C[C@@H]2c2ccccc2)cc1OC	n	n	n	n	n
Cn1c(=O)c2cc(S(=O)(=O)NC(Cc3ccccc3)C(=O)NCC3CCCO3)ccc2n(C)c1=O (centres undefined)	n	-39	n	n	n
CC(=O)c1cccc(CN2CCN(Cc3ccc(C)cc3)C(CCO)C2)c1 (centres undefined)	n	n	n	-74.2	n
N#Cc1ccccc1NC(=O)CSc1nc(-c2ccccc2)cc(C(F)(F)F)c1C#N	n	n	133	x	n
Cc1ccc(S(=O)(=O)c2c(N)n(Cc3ccco3)c3nc4ccccc4nc23)cc1C	n	n	91.7	n	n
C=CCOC(=O)C1=C[C@@H](c2coc3ccccc3c2=O)C[C@@H](OCc2ccc(CO)cc2)O1	n	-49	n	n	n
CC1CCCCN1CCCNc1ccc(C(CC(N)=O)NC(=O)Cc2ccc(Br)cc2)cc1[N+](=O)[O-] (centres undefined)	n	n	n	-52	n
COc1ccc2[nH]c(=O)c(C(c3nnnn3C3CCCC3)N3CCN(Cc4ccc5c(c4)OCO5)CC3)cc2c1 (centres undefined)	n	x	n	-53.8	n

Source: PubChem BioAssay (National Center for Advancing Translational Sciences (NCATS))
